This passage reports Potency results from ChEMBL document CHEMBL1201862, “PubChem BioAssay data set” (2004).

Screen size: about 400,000 compounds; about 2,100 (0.53%) were called active. Roughly 14% stayed inconclusive and do not appear here. The rule behind the calls is not given here. This excerpt belongs to a sample that is enriched for actives.

The target in this assay is Ataxin-2 (Homo sapiens) (UniProt Q99700). The assay can be described thus: qHTS for Inhibitors of ATXN expression. Format: functional. (In general: In qHTS, concentration-response curves come from the screen itself.)
Chain of Ataxin-2 (Homo sapiens) (Q99700 whole entry): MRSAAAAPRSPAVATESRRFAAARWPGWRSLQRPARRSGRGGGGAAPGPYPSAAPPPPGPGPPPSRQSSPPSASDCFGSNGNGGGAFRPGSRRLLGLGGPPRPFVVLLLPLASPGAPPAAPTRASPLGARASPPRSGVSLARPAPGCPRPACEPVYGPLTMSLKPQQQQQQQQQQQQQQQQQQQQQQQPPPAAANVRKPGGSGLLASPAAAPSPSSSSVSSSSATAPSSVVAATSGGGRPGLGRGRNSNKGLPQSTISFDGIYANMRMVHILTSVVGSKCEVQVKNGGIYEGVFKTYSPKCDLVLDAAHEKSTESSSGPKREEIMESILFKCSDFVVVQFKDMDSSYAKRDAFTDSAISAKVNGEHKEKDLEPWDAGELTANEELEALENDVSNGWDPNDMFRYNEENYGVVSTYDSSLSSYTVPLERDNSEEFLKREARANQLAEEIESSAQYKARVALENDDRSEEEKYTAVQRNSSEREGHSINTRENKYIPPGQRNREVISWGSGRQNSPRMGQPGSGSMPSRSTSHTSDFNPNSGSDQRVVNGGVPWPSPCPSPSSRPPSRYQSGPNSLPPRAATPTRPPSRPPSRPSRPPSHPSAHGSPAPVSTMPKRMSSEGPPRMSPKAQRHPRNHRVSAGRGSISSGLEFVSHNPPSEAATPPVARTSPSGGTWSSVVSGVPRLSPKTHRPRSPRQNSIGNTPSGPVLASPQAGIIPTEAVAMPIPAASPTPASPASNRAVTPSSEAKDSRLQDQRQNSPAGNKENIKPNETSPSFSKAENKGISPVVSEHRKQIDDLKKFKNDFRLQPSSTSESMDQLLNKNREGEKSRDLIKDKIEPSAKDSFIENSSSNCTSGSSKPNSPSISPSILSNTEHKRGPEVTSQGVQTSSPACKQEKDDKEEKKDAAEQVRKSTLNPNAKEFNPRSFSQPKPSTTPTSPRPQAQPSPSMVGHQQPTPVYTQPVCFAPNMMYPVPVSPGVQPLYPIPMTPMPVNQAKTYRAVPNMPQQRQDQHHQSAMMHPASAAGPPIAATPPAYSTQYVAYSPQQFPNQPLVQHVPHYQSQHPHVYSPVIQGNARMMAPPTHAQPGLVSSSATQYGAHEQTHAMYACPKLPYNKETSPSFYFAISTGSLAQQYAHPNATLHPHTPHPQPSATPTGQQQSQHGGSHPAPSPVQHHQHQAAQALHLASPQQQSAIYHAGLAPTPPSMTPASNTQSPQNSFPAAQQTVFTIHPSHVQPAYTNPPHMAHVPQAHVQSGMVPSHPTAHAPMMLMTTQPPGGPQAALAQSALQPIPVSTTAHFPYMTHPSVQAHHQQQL
On to `CN(Cc1ccccc1F)Cc1cc(=O)oc2cc(O)c(Cl)cc12`, for which the Potency entry was “inactive”.

As to `COc1ccc(NC(=O)c2cc3c(Cl)nc4ccccc4c3s2)cc1OC`, the Potency is 35.5 µM (active).

For `O=C(c1cnn(C(=O)c2ccco2)c1)c1ccccc1O`, the Potency entry was “inactive”.

Consider `COc1ccc(OC)c(C2c3c(-c4ccc(Br)cc4)n[nH]c3C(=O)N2c2ccc(Cl)cc2)c1` (configuration not stated), for which the Potency was 39.8 µM (active).

Consider `COc1cc2c(cc1OC)CN(Cc1cc(=O)n3c(-c4ccccc4)csc3n1)CC2`, for which the Potency result was “inactive”.

For `O=C(NC(=S)N1CCN(c2ccc(C(F)(F)F)cc2[N+](=O)[O-])CC1)c1cccs1`, the Potency is 39.8 µM (active).

Turning to `FC(F)(F)c1cc(-c2cccs2)nc2ncnn12`, the Potency entry was “inactive”.

As to `CCCC(/C=C/c1ccc(OC(C)=O)cc1)=C1/c2ccccc2C(=O)N1c1ccccc1`, the Potency result is “inactive”.

Turning to `O=C(CCCSc1nc(O)c2ccccc2n1)c1ccccc1`, the Potency result was “inactive”.

As to `O=C(CN1C(=O)c2ccccc2C1=O)OCCOCCNC1=NS(=O)(=O)c2ccccc21`, the Potency result is “inactive”.

Consider `CCc1ccc(C2c3c(-c4cc(C)ccc4O)n[nH]c3C(=O)N2Cc2cccnc2)cc1` (configuration not stated), for which the Potency was 39.8 µM (active).

`CCOC(=O)CNC(=O)C12CC3CC(C1)CC(c1ccc(C)cc1)(C3)C2`: the Potency result was “inactive”.

In the case of `COc1ccc(Cc2c(-c3ccco3)nc3ccc(Br)cn23)c(C)c1`, the Potency is 20 µM (active).

Turning to `CCOc1cc(CNCCc2ccc(S(N)(=O)=O)cc2)cc(Cl)c1OCc1ccccc1`, the Potency was 25.1 µM (active).

Regarding `CCN1C(=O)/C(=C/C2=Cc3ccccc3OC2C)SC1=S` (configuration not stated), the Potency result was “inactive”.

Turning to `CC1C(=O)N(Cc2cn(CCC3OCCO3)nn2)CCS(=O)(=O)N1Cc1ccc(-c2ccc(Cl)c(Cl)c2)cc1` (configuration not stated), the Potency is 31.6 µM (active).

`Cc1c(C)c(C)c(C(=O)C2CCN(c3ccc([N+](=O)[O-])cn3)CC2)c(C)c1C`: the Potency result is “inactive”.

With `C[C@H](CO)N1C[C@H](C)[C@@H](CN(C)C(=O)Nc2ccccc2)Oc2c(NC(=O)Nc3ccc(C(F)(F)F)cc3)cccc2C1=O`, the Potency is 39.8 µM (active).

For the compound `CC1=C(C(=O)NCCCOC(C)C)C2(CCC(C)CC2)OC1=O` (configuration not stated), the Potency entry was “inactive”.

As to `Cc1ccc(S(=O)(=O)c2cc3ccccc3oc2=O)cc1`, the Potency result is “inactive”.

Consider `COc1cc(Cl)cc(/C=N\NC(=O)c2ccc3c(c2)OCO3)c1O`, for which the Potency entry is “inactive”.

In the case of `Clc1cccc(N/N=C/c2ccc(N3CCOCC3)s2)c1`, the Potency was 39.8 µM (active).

Take `Cc1ccc(CCNC(=O)C[S+]([O-])Cc2nc(-c3cccs3)oc2C)cc1` (configuration not stated): the Potency result is “inactive”.

In the case of `O=c1nc2n(-c3ccccc3F)c3ccccc3cc-2c(=O)[nH]1`, the Potency entry is “inactive”.

As to `N#C/C(=C\c1c(Oc2ccccc2F)nc2ccccn2c1=O)C(=O)NC1CCS(=O)(=O)C1` (configuration not stated), the Potency result was “inactive”.

Regarding `O=C(Cn1ncc(Cl)c(Cl)c1=O)N1CCc2ccccc21`, the Potency was 7.52 µM (active).

`O=C(Nc1ccc(N2CCOCC2)c(S(=O)(=O)Nc2cc(Cl)ccc2Cl)c1)c1cccnc1`: the Potency result is “inactive”.

With `COC(=O)C1=CN(CCOC23CC4CC(CC(C4)C2)C3)C=C(C(=O)OC)C1c1ccsc1`, the Potency entry was “inactive”.

As to `COc1ccc(OC(C)C(=O)N(C)Cc2nc(-c3ccccc3)no2)cc1` (configuration not stated), the Potency entry was “inactive”.

On to `Nc1nc(Cl)cc(=O)n1Cc1ccc(Cl)cc1`, for which the Potency result is “inactive”.

For the compound `COc1ccc(OCCC(=O)NCCN2CCOCC2)cc1`, the Potency result is “inactive”.

In the case of `CCOC(=O)c1cnc2c(C)cc(Cl)cc2c1N1CCN(C)CC1`, the Potency entry was “inactive”.

Take `Cc1nc2c(OCc3ccc(Cl)cc3Cl)cccn2c1N(C)Cc1cccs1`: the Potency was 8.91 µM (active).

Regarding `CN(Cc1ccccc1OCCO)CC1CCCN(CCc2ccc(Cl)cc2)C1` (configuration not stated), the Potency entry was “inactive”.

For `COc1ccc(C2C3=C(O)CC(C)(C)CC3=Nc3c2c(=O)[nH]c(=O)n3Cc2ccccc2)cc1OC` (configuration not stated), the Potency result is “inactive”.

`Nc1ccc2c(c1)nc(O)c1cc(N)ccc12`: the Potency entry was “inactive”.

In the case of `N#Cc1c(N)n(-c2cccc(C(=O)O)c2)c2nc3ccccc3nc12`, the Potency result was “inactive”.

As to `Cc1ccsc1C(=O)OCC(=O)Nc1cccc(F)c1`, the Potency entry is “inactive”.

On to `COc1ccc(C2=CC(c3ccccc3Cl)n3nc(-c4ccc(Cl)cc4)nc3N2)cc1` (configuration not stated), for which the Potency entry is “inactive”.

For `CCN(Cc1ccc(OC)c(F)c1)C(=O)/C=C/c1ccc(S(=O)(=O)N2CCOCC2)cc1`, the Potency result was “inactive”.

For `O=C(CNC(=O)c1ccc(Br)o1)NCC1CCCCC1`, the Potency entry was “inactive”.

Take `CCOc1ccc(CNc2nc3ccccc3n2C)cc1`: the Potency entry is “inactive”.

As to `CC(C)CC(NC(=O)OCc1ccccc1)C(=O)NC(Cc1ccccc1)C(=O)CCl` (configuration not stated), the Potency was 9.47 µM (active).

Regarding `O=C(CN1C(=O)c2ccccc2C1=O)NCc1ccc(N2CCOCC2)cc1`, the Potency entry was “inactive”.

Consider `COc1cccc(C(=O)C(C#N)=C(SC)SC)c1`, for which the Potency is 14.1 µM (active).

For `Oc1ccc(Br)cc1C1Nc2ccccc2S1` (configuration not stated), the Potency result is “inactive”.

Regarding `O=C(O)c1cccc(N2C(=O)c3cccc4c(Cl)ccc(c34)C2=O)c1`, the Potency entry is “inactive”.

For `COc1ccc(CCNC(=O)Cc2c(C)c3ccc(O)c(C)c3oc2=O)cc1OC`, the Potency result is “inactive”.

Take `CN1CCN(CCOCCOc2c(Cl)cc(Cl)cc2Cl)CC1`: the Potency entry is “inactive”.

Consider `CCN(CC)CCCNC(=O)c1cn(-c2cccc(OC)c2)c(=O)c2ccccc12`, for which the Potency entry was “inactive”.

Take `COc1ccc(-n2c(N)c(C(=O)NCC3CCCO3)c3nc4ccccc4nc32)c(OC)c1` (configuration not stated): the Potency entry was “inactive”.

Consider `CCCCOc1ccc(C(=O)CCN2CCOCC2)cc1`, for which the Potency was 23.8 µM (active).

On to `CC1=C(C(=O)N(C(C)C)C(C)C)CC(CC(=O)NCc2cccc3ccccc23)C(=O)N1CCC1=CCCCC1` (configuration not stated), for which the Potency is 39.8 µM (active).

With `COCCCNc1nc2ccccc2nc1NS(=O)(=O)c1cc(Cl)ccc1Cl`, the Potency result was “inactive”.

Take `COCCNC(=O)c1nn2c(C(F)(F)F)cc(-c3ccccc3)nc2c1Cl`: the Potency entry was “inactive”.

`CCOC(=O)N1CCN(C(=O)CSc2nc(O)c3cnn(-c4ccc(C)cc4)c3n2)CC1`: the Potency entry was “inactive”.

On to `COc1ccc(CCNC(=O)CSc2nnnn2C)cc1OC`, for which the Potency entry is “inactive”.

For `Cc1c(Cl)cccc1NC(=O)CNC(=O)CCS(=O)(=O)c1ccc(F)cc1`, the Potency entry is “inactive”.

As for `O=C(c1cnc(Cl)c(Cl)c1)N1CCN(S(=O)(=O)c2ccc3ccccc3c2)CC1`, the Potency is 31.6 µM (active).

Take `CCN(CC)c1ccc(/C=C/c2ccc3ccc(OC)cc3[n+]2CC)cc1`: the Potency was 2.82 µM (active).

On to `C=CCNC(=O)c1ccccc1NC(=O)Cc1ccccc1[N+](=O)[O-]`, for which the Potency entry was “inactive”.

As to `O=C(NCCCN1CCN(c2ccc(F)cc2)CC1)c1ccc2nc(Cc3ccccc3)oc2c1`, the Potency was 20 µM (active).

`CC12CCC(C(=O)N(CC3CO3)C1=O)C2(C)C` (configuration not stated): the Potency entry was “inactive”.

For `Cc1ccc(Cl)c(NC(=O)CSc2nnc(O)n2C2CC2)c1Cl`, the Potency result was “inactive”.

With `CC(C)NCCCCOc1cccc(Br)c1`, the Potency result is “inactive”.

In the case of `O=C(NNc1ccccn1)C(c1ccccc1)c1ccccc1`, the Potency entry is “inactive”.

On to `O=C1c2ccccc2-c2ccc(C(=O)N3CCCCC3)cc21`, for which the Potency entry was “inactive”.

With `CC1CCCC(C)N1C(=O)COC(=O)C12CC3CC(CC(Cl)(C3)C1)C2` (configuration not stated), the Potency entry is “inactive”.

Regarding `N#Cc1ccc(C(=O)CSc2nnc(-c3ccc(C(F)(F)F)cn3)s2)cc1`, the Potency entry was “inactive”.

Turning to `CC1=CC(=Cc2sc3ccccc3[n+]2C)C=C(C)N1CC1CCCO1` (configuration not stated), the Potency entry was “inactive”.

In the case of `CC1(C)NC(=O)N(CC(=O)N2CCN(S(=O)(=O)c3cc(Cl)ccc3Cl)CC2)C1=O`, the Potency result is “inactive”.

For `COc1ccc(C2c3[nH]c4ccccc4c3CCN2CCCn2cccn2)c(C)c1C` (configuration not stated), the Potency entry was “inactive”.

As to `Cc1ccc2nc(N3CCC(C(=O)O)CC3)nc(-c3ccccc3)c2c1`, the Potency entry was “inactive”.

`COc1ccc(C(=O)Nc2ccccc2N2CCOCC2)cc1S(=O)(=O)N1CCOCC1`: the Potency entry is “inactive”.

With `CCOc1ccc(NC(=O)/C(=C/Nc2ccccc2)C(C)=O)cc1`, the Potency entry is “inactive”.

As for `O=C1C(=O)c2c(C(=O)c3ccccc3)coc2-c2ccccc21`, the Potency is 35.5 µM (active).

Take `CN(C)c1ccc(C2C3CCCc4ccccc4C3=NN2C)cc1` (configuration not stated): the Potency result was “inactive”.

As to `CCOC(=O)COc1cccc2c(=O)n(CC(=O)N3CCC(C)CC3)ccc12`, the Potency result is “inactive”.

Consider `O=C1c2ccc([N+](=O)[O-])cc2C(=O)N1c1ccc(Cl)cn1`, for which the Potency entry is “inactive”.

As for `N#C/C(=C\c1ccc(N2CCOCC2)o1)C(=O)NCCc1ccccc1`, the Potency entry is “inactive”.

`Cc1ccc(-n2c(Cl)c(Cl)nc(Cl)c2=O)cc1`: the Potency was 4.74 µM (active).

Consider `CCc1c(-c2ccccc2)nc2nc(C)c(C)nn12`, for which the Potency entry was “inactive”.

For the compound `COc1ccc([N+](=O)[O-])c(S(=O)(=O)c2ccc(Cl)cc2)n1`, the Potency was 14.1 µM (active).

In the case of `O=C1N[C@@H](Cc2c[nH]c3ccccc23)COC(=O)[C@@H](Cc2ccc(F)cc2)C/C=C\C[C@H]1CC(=O)N(CCO)Cc1ccccc1`, the Potency is 35.5 µM (active).

For `C=C1CC2(CC(c3ccccc3)OC(c3ccccc3)C2)OC1=O` (configuration not stated), the Potency is 39.8 µM (active).

Take `CCOC(=O)C(=Cc1ccc(-n2ccnc2)cc1)C(=O)OCC`: the Potency is 25.1 µM (active).

As for `CCN(C(=O)COC(=O)c1cccc(S(=O)(=O)N(C)C)c1)c1c(N)n(Cc2ccccc2)c(=O)[nH]c1=O`, the Potency result is “inactive”.

As to `Cc1cc(-c2ccnc(-n3ncc(C(=O)NCC4COCCO4)c3C3CC3)n2)c(C)s1` (configuration not stated), the Potency result was “inactive”.

Consider `CCOC(=O)C1=C(O)c2ccccc2C(=O)/C1=C\c1ccc(C)cc1`, for which the Potency was 39.8 µM (active).

Regarding `O=C(NCc1ccc(F)cc1)c1cccc2c1C(=O)c1ccc(N3CCC(Cc4ccccc4)CC3)cc1S2(=O)=O`, the Potency result was “inactive”.

As to `Cc1cc(=O)n2c(n1)SCOC2`, the Potency entry was “inactive”.

Turning to `CCN(Cc1ccc(NC(C)=O)cc1)CC1CCCN(CCc2cccc(F)c2)C1` (configuration not stated), the Potency entry was “inactive”.

Regarding `COCCNC(=O)/C(=C/c1ccccc1Cl)c1ccccc1`, the Potency result was “inactive”.

As to `CCOC(=O)c1c(C)nc2sc(C(=O)Nc3ccccc3)c(N)c2c1-c1ccc(OC)cc1`, the Potency entry was “inactive”.

With `COCCCNC(=O)/C(C#N)=C/c1c(N2CCN(C)CC2)nc2ccccn2c1=O`, the Potency result is “inactive”.

As to `Cc1ccc(NC(=O)CSc2nnc(-c3cc(C)on3)o2)cc1`, the Potency entry is “inactive”.

Take `CCN1CCN(Cc2c(O)ccc3c(C)c(-c4ccccc4)c(=O)oc23)CC1`: the Potency entry was “inactive”.
